Laboratory results published in PubChem BioAssay AID1159580 (chemical genetic matrix, 2015).
Screen size: about 5,500 compounds; about 2,000 (36%) were called active. Another 18% or so got no clear call; they are omitted. Some of the results follow. Values without a mark were called inactive. Rule as the data show it: active = normalized growth mostly below about 0.91 (no sharp cut-off); inconclusive = no clear call, values can overlap the other calls; inactive = mostly above about 0.92.

Test: chemical genetic growth profiling, strain panel (AID 1159580);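 also: tested at 20 µM; growth read once vehicle control cultures reached saturation at 30 °C; 1 = growth at the plate median or of vehicle wells; lower values mean less growth of the strain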
Conditions: growth OD

`CCOc1ccc(Cc2nccc3cc(OCC)c(OCC)cc23)cc1OCC` gave a normalized growth (S. cerevisiae deletion strains, locus YJR075W, strain HOC1, stronger effect = lower value) of 0.92, a normalized growth (S. cerevisiae deletion strains, locus YKL009W, strain mrt4, stronger effect = lower value) of 0.969 and a normalized growth (S. cerevisiae deletion strains, locus YKL068W, stronger effect = lower value) of 0.986. The normalized growth (S. cerevisiae deletion strains, locus YKL085W, strain MDH1 (second series), stronger effect = lower value) was 0.985, the normalized growth (S. cerevisiae deletion strains, locus YKL085W, strain MDH1, stronger effect = lower value) was 0.985 and the normalized growth (S. cerevisiae deletion strains, locus YKL160W, strain elf1, stronger effect = lower value) was 0.98. For the same molecule, the normalized growth (S. cerevisiae deletion strains, locus YKL190W, strain CNB1, stronger effect = lower value) was 0.98, the normalized growth (S. cerevisiae deletion strains, locus YKR001C, strain vps1, stronger effect = lower value) was 0.88 (active) and the normalized growth (S. cerevisiae deletion strains, locus YKR026C, strain gcn3, stronger effect = lower value) was 0.975. The normalized growth (S. cerevisiae deletion strains, locus YKR091W, strain srl3, stronger effect = lower value) was 0.979, the normalized growth (S. cerevisiae deletion strains, locus YLL001W, strain dnm1, stronger effect = lower value) was 0.96 and the normalized growth (S. cerevisiae deletion strains, locus YLL026W, stronger effect = lower value) was 0.984. It also gave a normalized growth (S. cerevisiae deletion strains, locus YLL041C, strain sdh2, stronger effect = lower value) of 0.975, a normalized growth (S. cerevisiae deletion strains, locus YLR027C, strain aat2, stronger effect = lower value) of 0.97 and a normalized growth (S. cerevisiae deletion strains, locus YLR039C, strain RIC1, stronger effect = lower value) of 0.878. For the same molecule, the normalized growth (S. cerevisiae deletion strains, locus YLR058C, strain SHM2, stronger effect = lower value) was 0.949, the normalized growth (S. cerevisiae deletion strains, locus YLR102C, strain apc9, stronger effect = lower value) was 0.978 and the normalized growth (S. cerevisiae deletion strains, locus YLR113W, strain HOG1, stronger effect = lower value) was 1.02. For the same molecule, the normalized growth (S. cerevisiae deletion strains, locus YLR221C, strain rsa3, stronger effect = lower value) was 0.982, the normalized growth (S. cerevisiae deletion strains, locus YLR258W, strain gsy2, stronger effect = lower value) was 0.968 and the normalized growth (S. cerevisiae deletion strains, locus YLR262C, strain YPT6 (second series), stronger effect = lower value) was 0.871. For the same molecule, the normalized growth (S. cerevisiae deletion strains, locus YLR262C, strain YPT6, stronger effect = lower value) was 0.861, the normalized growth (S. cerevisiae deletion strains, locus YLR268W, strain sec22, stronger effect = lower value) was 0.873 (active) and the normalized growth (S. cerevisiae deletion strains, locus YLR320W, strain mms22, stronger effect = lower value) was 0.949. The normalized growth (S. cerevisiae deletion strains, locus YLR330W, strain CHS5, stronger effect = lower value) was 0.979, the normalized growth (S. cerevisiae deletion strains, locus YLR342W, strain FKS1 (second series), stronger effect = lower value) was 0.901 and the normalized growth (S. cerevisiae deletion strains, locus YLR342W, strain FKS1, stronger effect = lower value) was 0.963. It also gave a normalized growth (S. cerevisiae deletion strains, locus YLR357W, strain rsc2, stronger effect = lower value) of 0.899, a normalized growth (S. cerevisiae deletion strains, locus YLR370C, strain arc18, stronger effect = lower value) of 0.977 and a normalized growth (S. cerevisiae deletion strains, locus YLR371W, strain rom2, stronger effect = lower value) of 0.966. The normalized growth (S. cerevisiae deletion strains, locus YLR384C, strain iki3, stronger effect = lower value) was 0.989, the normalized growth (S. cerevisiae deletion strains, locus YLR418C, strain cdc73, stronger effect = lower value) was 0.772 (active) and the normalized growth (S. cerevisiae deletion strains, locus YML016C, strain PPZ1, stronger effect = lower value) was 0.973. The normalized growth (S. cerevisiae deletion strains, locus YML032C, strain rad52, stronger effect = lower value) was 0.943, the normalized growth (S. cerevisiae deletion strains, locus YML120C, strain ndi1, stronger effect = lower value) was 0.965 and the normalized growth (S. cerevisiae deletion strains, locus YML124C, strain tub3, stronger effect = lower value) was 0.979. It also gave a normalized growth (S. cerevisiae deletion strains, locus YMR058W, strain fet3, stronger effect = lower value) of 0.967, a normalized growth (S. cerevisiae deletion strains, locus YMR078C, strain ctf18, stronger effect = lower value) of 0.957 and a normalized growth (S. cerevisiae deletion strains, locus YMR125W, strain sto1, stronger effect = lower value) of 1.01. For the same molecule, the normalized growth (S. cerevisiae deletion strains, locus YMR129W, stronger effect = lower value) was 0.984, the normalized growth (S. cerevisiae deletion strains, locus YMR205C, strain PFK2, stronger effect = lower value) was 0.938 and the normalized growth (S. cerevisiae deletion strains, locus YMR223W, strain ubp8, stronger effect = lower value) was 0.971. It also gave a normalized growth (S. cerevisiae deletion strains, locus YMR231W, strain pep5, stronger effect = lower value) of 0.979, a normalized growth (S. cerevisiae deletion strains, locus YMR307W, strain GAS1, stronger effect = lower value) of 0.769 and a normalized growth (S. cerevisiae deletion strains, locus YNL067W, strain RPL9B, stronger effect = lower value) of 0.935. For the same molecule, the normalized growth (S. cerevisiae deletion strains, locus YNL071W, strain lat1, stronger effect = lower value) was 0.985, the normalized growth (S. cerevisiae deletion strains, locus YNL128W, strain TEP1, stronger effect = lower value) was 0.967 and the normalized growth (S. cerevisiae deletion strains, locus YNL153C, strain GIM3, stronger effect = lower value) was 0.961. It also gave a normalized growth (S. cerevisiae deletion strains, locus YNL183C, strain NPR1, stronger effect = lower value) of 0.899, a normalized growth (S. cerevisiae deletion strains, locus YNL209W, strain ssb2, stronger effect = lower value) of 0.98 and a normalized growth (S. cerevisiae deletion strains, locus YNL233W, strain BNI4, stronger effect = lower value) of 0.917. The normalized growth (S. cerevisiae deletion strains, locus YNL248C, strain rpa49, stronger effect = lower value) was 0.942, the normalized growth (S. cerevisiae deletion strains, locus YNL250W, strain rad50, stronger effect = lower value) was 0.98 and the normalized growth (S. cerevisiae deletion strains, locus YNL271C, strain bni1, stronger effect = lower value) was 0.979. The normalized growth (S. cerevisiae deletion strains, locus YNL298W, strain CLA4, stronger effect = lower value) was 0.993, the normalized growth (S. cerevisiae deletion strains, locus YNL307C, strain MCK1, stronger effect = lower value) was 0.875 (active) and the normalized growth (S. cerevisiae deletion strains, locus YNL322C, strain KRE1 (second series), stronger effect = lower value) was 0.982. For the same molecule, the normalized growth (S. cerevisiae deletion strains, locus YNL322C, strain KRE1, stronger effect = lower value) was 0.986, the normalized growth (S. cerevisiae deletion strains, locus YNR049C, strain mso1, stronger effect = lower value) was 0.965 and the normalized growth (S. cerevisiae deletion strains, locus YNR052C, strain pop2, stronger effect = lower value) was 0.974. The normalized growth (S. cerevisiae deletion strains, locus YOL006C, strain TOP1, stronger effect = lower value) was 0.771, the normalized growth (S. cerevisiae deletion strains, locus YOL012C, strain htz1) was 1.53 and the normalized growth (S. cerevisiae deletion strains, locus YOL147C, strain pex11, stronger effect = lower value) was 0.969. It also gave a normalized growth (S. cerevisiae deletion strains, locus YOR001W, strain rrp6, stronger effect = lower value) of 0.966, a normalized growth (S. cerevisiae deletion strains, locus YOR061W, strain CKA2, stronger effect = lower value) of 0.978 and a normalized growth (S. cerevisiae deletion strains, locus YOR069W, strain VPS5, stronger effect = lower value) of 0.98. For the same molecule, the normalized growth (S. cerevisiae deletion strains, locus YOR070C, strain gyp1, stronger effect = lower value) was 0.976, the normalized growth (S. cerevisiae deletion strains, locus YOR080W, strain dia2, stronger effect = lower value) was 0.977 and the normalized growth (S. cerevisiae deletion strains, locus YOR083W, strain WHI5, stronger effect = lower value) was 0.95. It also gave a normalized growth (S. cerevisiae deletion strains, locus YOR106W, strain vam3, stronger effect = lower value) of 0.928, a normalized growth (S. cerevisiae deletion strains, locus YOR136W, strain idh2, stronger effect = lower value) of 0.974 and a normalized growth (S. cerevisiae deletion strains, locus YOR144C, strain elg1, stronger effect = lower value) of 0.974. It also gave a normalized growth (S. cerevisiae deletion strains, locus YOR184W, strain ser1, stronger effect = lower value) of 0.899, a normalized growth (S. cerevisiae deletion strains, locus YOR231W, strain MKK1, stronger effect = lower value) of 0.978 and a normalized growth (S. cerevisiae deletion strains, locus YOR265W, strain rbl2, stronger effect = lower value) of 0.993. The normalized growth (S. cerevisiae deletion strains, locus YOR270C, strain vph1, stronger effect = lower value) was 0.849, the normalized growth (S. cerevisiae deletion strains, locus YOR290C, strain snf2, stronger effect = lower value) was 0.974 and the normalized growth (S. cerevisiae deletion strains, locus YOR316C, strain cot1, stronger effect = lower value) was 0.967. For the same molecule, the normalized growth (S. cerevisiae deletion strains, locus YPL051W, strain arl3, stronger effect = lower value) was 0.948, the normalized growth (S. cerevisiae deletion strains, locus YPL055C, strain LGE1, stronger effect = lower value) was 0.906 and the normalized growth (S. cerevisiae deletion strains, locus YPL078C, strain atp4, stronger effect = lower value) was 0.962. It also gave a normalized growth (S. cerevisiae deletion strains, locus YPL106C, strain sse1, stronger effect = lower value) of 0.999, a normalized growth (S. cerevisiae deletion strains, locus YPL240C, strain hsp82, stronger effect = lower value) of 0.991 and a normalized growth (S. cerevisiae deletion strains, locus YPL241C, strain CIN2, stronger effect = lower value) of 0.984. The normalized growth (S. cerevisiae deletion strains, locus YPL256C, strain CLN2, stronger effect = lower value) was 0.963, the normalized growth (S. cerevisiae deletion strains, locus YPR119W, strain clb2, stronger effect = lower value) was 0.964 and the normalized growth (S. cerevisiae deletion strains, locus YPR141C, strain kar3, stronger effect = lower value) was 0.974. The normalized growth (S. cerevisiae deletion strains, locus YPR163C, strain tif3, stronger effect = lower value) was 0.898 (active), the normalized growth (S. cerevisiae deletion strains, locus YPR167C, strain met16, stronger effect = lower value) was 0.97 and the normalized growth (S. cerevisiae deletion strains, strain wtn01, stronger effect = lower value) was 0.924. The normalized growth (S. cerevisiae strains, strain wild type, stronger effect = lower value) was 0.961.
